Data published in publication PMC5540273 (PLoS ONE, 2017).

What follows are compounds tested on AXL. Conditions: concentration: 1 μM, replicates: in singlicate; n = 1.
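Also: KINOMEscan kinase panel screen.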

SMILES	%Inh
COc1ccc(Nc2nccc(N3CCC(NC(=O)c4cccc(NC(C)=O)c4)C3)n2)cc1 (centres unmarked) [GSK1379732]	1%
CC(=O)Nc1n[nH]c2ncc(-c3ccccc3)cc12 [SB-548492]	21%
COc1ccc(Nc2nccc(N3CCC(NC(=O)Nc4ccc5c(c4)OCO5)C3)n2)cc1 (centres unmarked) [GSK1379745]	22%
CCCc1ccc(S(=O)(=O)NC2CCN(c3ccnc(Nc4ccc(OC)cc4)n3)C2)cc1 (centres unmarked) [GSK1379737]	0%
Nc1nccc2scc(-c3ccc4c(c3)CCN4C(=O)Cc3cc(F)ccc3F)c12 [GSK2587663]	41%
CS(=O)(=O)CCNCc1nc(-c2ccc3ncnc(Nc4ccc(OCc5cccc(F)c5)c(Cl)c4)c3c2)cs1.Cl [GW583340]	0%
COc1ccc(NC(=O)Nc2ccc(C)c(-c3ccc(C(=O)Nc4ccncc4)cc3)c2)cc1 [GSK1398475]	0%
FC(F)(F)c1cc(Nc2nccc(-c3c(-c4ccc(Cl)cc4)nn4ncccc34)n2)ccc1Cl [GW829351]	0%
Cl.Cl.c1ccc(-c2cc3ccncc3cc2OC2CCNCC2)cc1 [GSK1122999]	27%
Nc1nc(-c2ccc3c(N)n[nH]c3c2)cc(N2CCCCC2)n1 [GSK2228768]	0%
COc1cc2c(Nc3cccc(NC(=O)c4ccccc4)c3)ncnc2cc1OCCCN1CCOCC1 [GSK223810]	42%
Clc1cccc(-c2nc(Nc3ccncc3)c3ccccc3n2)c1 [GW873004]	0%
CSc1ccc(NC2=C(c3ccccc3Cl)C(=O)NC2=O)cc1 [SB-342411]	3%
O=C(Nc1ccccc1F)NC1CCN(c2ccnc(Nc3ccc(F)cc3)n2)C1 (centres unmarked) [GSK1379722]	0%
Cc1ccc(NC(=O)c2cccc(C#N)c2)cc1-c1ccc(C(=O)Nc2ccncc2)cc1 [GSK1398463]	11%
Nc1nc(-c2ccc3c(N)n[nH]c3c2)cc(N2CCC[C@@H](C(=O)Nc3ccccc3)C2)n1.O=C(O)C(F)(F)F.O=C(O)C(F)(F)F [GSK2288359]	0%
CCc1nc(-c2cccc(C)c2)c(-c2ccnc(NC(=O)c3ccccc3)c2)s1	0%
Cl.Fc1ccccc1COc1ccc(Nc2ncnc3ccc(-c4nnc(C(F)(F)F)o4)cc23)cc1Cl [GW424170]	0%
Clc1cc(Nc2ncnc3cc[nH]c23)ccc1OCc1ccccn1	19%
CC(C)N1CCC(n2cnc(-c3ccc(F)cc3)c2-c2ccnc(N)n2)CC1 [SB-223132]	5%
COC(=O)c1cccc(NC(=O)NCCNc2ccnc(Nc3ccc(F)cc3)n2)c1 [GSK1379883]	5%
Cc1ccc(C)c(NC(=O)NCCNc2ccnc(Nc3ccc(F)cc3)n2)c1 [GSK1379878]	0%
CCC(CC)(CC)n1cnc2c(N)ncnc21 [SKF-97620]	0%
